Reference: PubChem BioAssay (NCI)
Values joined by “and” are separate entries in the source; they are usually repeats but may differ in a detail not shown here. Equal values may be shown once. The panel holds about 79,000 compounds, 15% with a hit somewhere; the sample as a whole holds those more often. Some structures have more than one record in an assay (separate samples or runs), and their calls can disagree. Active and inactive are the calls of the source. Cut-off read from the data, not from the text of the source: active = growth inhibition above about 70%; inactive = the rest.

Key:
[1] = NCI Yeast Anticancer Drug Screen. Data for the rad52 strain (AID 147);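 note: 0% = growth of vehicle-treated control cultures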; details: S. cerevisiae rad52 mutant growth inhibition, stronger effect = higher value
How it was run: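 Here a repair-compromised yeast strain receives each compound; its growth is then quantified and normalised to vehicle-only controls.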

[2] = NCI Yeast Anticancer Drug Screen. Data for the wt1 strain (AID 149);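 note: 0% = growth of vehicle-treated wt1 cultures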; details: S. cerevisiae wt1 strain (SPY 50644) growth inhibition, stronger effect = higher value
How it was run: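 Each compound is tested on wt1 yeast and the loss of growth versus vehicle gives the inhibition value.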

[3] = NCI Yeast Anticancer Drug Screen. Data for the rad50EPP+ strain (AID 151);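 note: 0% = growth of vehicle-treated control cultures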; details: S. cerevisiae rad50 mutant strain, stronger effect = higher value
How it was run: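 Read-out is yeast growth inhibition relative to vehicle; cells used were the rad50EPP+ strain.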

[4] = NCI Yeast Anticancer Drug Screen. Data for the mgt1 strain (AID 153); details: S. cerevisiae mgt1 mutant growth inhibition, stronger effect = higher value
How it was run: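 Measured: inhibition of mgt1 yeast growth by compound, normalized to vehicle-treated cultures.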

[5] = NCI Yeast Anticancer Drug Screen. Data for the rad50 strain (AID 155);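 note: 0% = growth of vehicle-only cultures of the same strain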; details: S. cerevisiae rad50 strain growth inhibition, stronger effect = higher value
How it was run: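 Vehicle-treated cultures provide the reference for the growth inhibition reported for compound-exposed, repair-deficient yeast.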

[6] = NCI Yeast Anticancer Drug Screen. Data for the mec2-1 strain (AID 157); details: S. cerevisiae mec2-1 strain, stronger effect = higher value
How it was run: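 Using mec2-1 yeast: add compound, measure growth, express inhibition versus vehicle-treated cultures.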

[7] = NCI Yeast Anticancer Drug Screen. Data for the rad14 strain (AID 159);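 note: 0% = growth of vehicle-treated control cultures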; details: S. cerevisiae rad14 strain growth inhibition, stronger effect = higher value
How it was run: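 Inhibition of growth is reported for a repair-deficient yeast mutant following compound treatment, calculated relative to cultures that received vehicle.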

[8] = NCI Yeast Anticancer Drug Screen. Data for the sgs1 mgt1 strain (AID 161);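 note: 0% = growth of cultures given vehicle only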; details: S. cerevisiae sgs1 mgt1 strain, stronger effect = higher value
How it was run: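 Percent growth inhibition was derived by comparing compound-exposed mutant yeast with vehicle-exposed cultures. The strain carries alterations in DNA damage repair.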

[9] = NCI Yeast Anticancer Drug Screen. Data for the CLN2oe strain (AID 163);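 note: 0% = growth of vehicle-only control cultures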; details: S. cerevisiae CLN2oe strain, stronger effect = higher value
How it was run: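 Whole-cell yeast growth assay. A strain engineered for altered cell-cycle control received compound, and inhibition relative to vehicle-treated cultures was recorded.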

[10] = NCI Yeast Anticancer Drug Screen. Data for the cln2 rad14 strain (AID 165);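 note: 0% = growth equal to vehicle treated cultures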; details: S. cerevisiae cln2 rad14 strain, stronger effect = higher value
How it was run: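 Yeast strain cln2 rad14, bearing defects in cell cycle control and DNA repair, serves as the test system; values reflect growth inhibition compared with vehicle.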

[11] = NCI Yeast Anticancer Drug Screen. Data for the bub3 strain (AID 167); details: S. cerevisiae bub3 mutant strain, stronger effect = higher value
How it was run: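 Mutant yeast screening strain plus compound; vehicle-treated cultures serve as the 0% inhibition reference.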

[12] = NCI Yeast Anticancer Drug Screen. Data for the wt2 strain (AID 169); details: S. cerevisiae wt2 strain growth inhibition, stronger effect = higher value
How it was run: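 Treated yeast vs. vehicle-treated yeast: growth inhibition determined.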

[13] = NCI Yeast Anticancer Drug Screen. Data for the mlh1 strain (AID 171);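 note: 0% = growth of vehicle-treated control cultures of the same strain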; details: S. cerevisiae mlh1 strain growth inhibition, stronger effect = higher value
How it was run: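 A yeast strain with a defined genetic lesion serves as the test organism. Cultures receive compound or vehicle, and growth is measured.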

[14] = NCI Yeast Anticancer Drug Screen. Data for the sgs1 strain (AID 173);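 note: 0% = growth of vehicle-only control cultures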; details: S. cerevisiae sgs1 mutant, stronger effect = higher value
How it was run: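 A genetically defined yeast mutant is incubated with the test compound, and its growth is compared to that of the same strain given vehicle.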

[15] = NCI Yeast Anticancer Drug Screen. Data for the mlh1 rad18 strain (AID 175); details: S. cerevisiae mlh1 rad18 strain growth inhibition, stronger effect = higher value
How it was run: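 Steps: expose repair-defective yeast to compound; measure growth; express inhibition against vehicle-treated controls.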

[16] = NCI Yeast Anticancer Drug Screen. Data for the rad18 strain (AID 177); details: S. cerevisiae rad18 mutant growth inhibition, stronger effect = higher value
How it was run: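 Measured value is growth inhibition of a yeast strain bearing a DNA repair alteration, referenced to vehicle-treated cells.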

[17] = at 5.0 µM (retest, dose inferred, filed as 0.5)
[18] = at 50.0 µM (retest, dose inferred, filed as 5.0)

Measured: growth inhibition

O=C(C[n+]1ccc2ccccc2c1)c1ccc2ccccc2c1
-32.4% (inactive) and 71.7% (active): [11]; at 50.0 µM
-28.4% (inactive) and 85.2% (active): [5]; at 50.0 µM
inactive: [1]; at 1.2 µM 10% | [1]; at 3.7 µM -1% | [1]; at 11.0 µM 7% | [1]; at 33.0 µM 20% | [2]; at 1.2 µM -6% | [2]; at 3.7 µM -17% | [2]; at 11.0 µM -24% | [2]; at 33.0 µM -22% | [3]; at 1.2 µM -19% | [3]; at 3.7 µM -42% | [3]; at 11.0 µM -35% | [3]; at 33.0 µM -20% | [4]; at 1.2 µM -18% | [4]; at 3.7 µM -7% | [4]; at 11.0 µM -32% | [4]; at 33.0 µM -13% | [5]; at 1.2 µM -20% | [5]; at 3.7 µM -26% | [5]; [17] 51% | [5]; at 11.0 µM -30% | [5]; at 33.0 µM -7% | [6]; at 1.2 µM -37% | [6]; at 3.7 µM -23% | [6]; [17] 64% | [6]; at 11.0 µM -77% | [6]; at 33.0 µM -41% | [6]; at 50.0 µM -5.2% and 39.1% | [7]; at 1.2 µM -45% | [7]; at 3.7 µM -44% | [7]; at 11.0 µM -36% | [7]; at 33.0 µM 11% | [8]; [17] -46% | [8]; at 50.0 µM -9.25% and 61.6% | [9]; at 1.2 µM 8% | [9]; at 3.7 µM -9% | [9]; at 11.0 µM 1% | [9]; at 33.0 µM 13% | [10]; [17] 19% | [11]; at 1.2 µM -19% | [11]; at 3.7 µM -12% | [11]; [17] -4% | [11]; at 11.0 µM -27% | [11]; at 33.0 µM -15% | [11]; [18] 51% | [12]; at 1.2 µM -37% | [12]; at 3.7 µM -25% | [12]; at 11.0 µM -53% | [12]; at 33.0 µM -18% | [13]; at 1.2 µM -15% | [13]; at 3.7 µM -30% | [13]; at 11.0 µM -36% | [13]; at 33.0 µM -22% | [14]; at 1.2 µM -30% | [14]; at 3.7 µM -34% | [14]; at 11.0 µM -34% | [14]; at 33.0 µM -26% | [15]; [17] 68% | [15]; at 50.0 µM -11.2% and 69.5% | [16]; at 1.2 µM -21% | [16]; at 3.7 µM -24% | [16]; at 11.0 µM -15% | [16]; at 33.0 µM -3%
active: [1]; at 100.0 µM 99% | [2]; at 100.0 µM 97% | [3]; at 100.0 µM 74% | [4]; at 100.0 µM 98% | [5]; [18] 100% | [5]; at 100.0 µM 98% | [6]; [18] 99% | [6]; at 100.0 µM 98% | [7]; at 100.0 µM 97% | [8]; [18] 77% | [9]; at 100.0 µM 99% | [10]; [18] 81% | [11]; at 100.0 µM 98% | [12]; at 100.0 µM 97% | [13]; at 100.0 µM 97% | [14]; at 100.0 µM 97% | [15]; [18] 100% | [16]; at 100.0 µM 99%
-10% (inactive) and 71.2% (active): [10]; at 50.0 µM

CCN(CC)Cc1cc(Nc2c3ccccc3nc3c2[nH]c2ccccc23)cc(CN(CC)CC)c1O
inactive: [1]; at 1.2 µM 32% | [1]; at 3.7 µM 21% | [1]; at 11.0 µM 12% | [1]; at 33.0 µM 7% | [1]; at 100.0 µM 18% | [2]; at 1.2 µM 1% | [2]; at 3.7 µM 2% | [2]; at 11.0 µM -1% | [2]; at 33.0 µM 0% | [2]; at 100.0 µM 3% | [3]; at 1.2 µM 3% | [3]; at 3.7 µM 1% | [3]; at 11.0 µM 3% | [3]; at 33.0 µM 2% | [3]; at 100.0 µM 13% | [4]; at 1.2 µM -3% | [4]; at 3.7 µM -3% | [4]; at 11.0 µM -3% | [4]; at 33.0 µM -16% | [4]; at 100.0 µM 1% | [5]; at 1.2 µM 25% | [5]; at 3.7 µM 7% | [5]; [17] -3% | [5]; at 11.0 µM -4% | [5]; at 33.0 µM 10% | [5]; [18] 10% | [5]; at 50.0 µM 17.8% | [5]; at 100.0 µM 23% | [6]; at 1.2 µM 2% | [6]; at 3.7 µM 1% | [6]; [17] -2% | [6]; at 11.0 µM -1% | [6]; at 33.0 µM 2% | [6]; [18] 15% | [6]; at 50.0 µM 21.3% | [6]; at 100.0 µM 5% | [7]; at 1.2 µM -1% | [7]; at 3.7 µM -3% | [7]; at 11.0 µM -1% | [7]; at 33.0 µM 2% | [7]; at 100.0 µM 8% | [8]; [17] -5% | [8]; [18] 1% | [8]; at 50.0 µM -10.1% | [9]; at 1.2 µM -5% | [9]; at 3.7 µM -3% | [9]; at 11.0 µM 1% | [9]; at 33.0 µM 3% | [9]; at 100.0 µM 7% | [10]; [17] 48% | [10]; [18] 61% | [10]; at 50.0 µM 66% | [11]; at 1.2 µM -2% | [11]; at 3.7 µM -4% | [11]; [17] 16% | [11]; at 11.0 µM -3% | [11]; at 33.0 µM -3% | [11]; [18] 38% | [11]; at 50.0 µM -10.2% | [11]; at 100.0 µM 0% | [12]; at 1.2 µM -1% | [12]; at 3.7 µM -2% | [12]; at 11.0 µM -4% | [12]; at 33.0 µM -2% | [12]; at 100.0 µM 1% | [13]; at 1.2 µM 1% | [13]; at 3.7 µM 2% | [13]; at 11.0 µM 1% | [13]; at 33.0 µM 1% | [13]; at 100.0 µM 7% | [14]; at 1.2 µM 6% | [14]; at 3.7 µM 3% | [14]; at 11.0 µM -2% | [14]; at 33.0 µM -2% | [14]; at 100.0 µM 0% | [15]; [17] 13% | [15]; [18] 16% | [15]; at 50.0 µM -11.6% | [16]; at 1.2 µM 16% | [16]; at 3.7 µM 9% | [16]; at 11.0 µM -2% | [16]; at 33.0 µM -11% | [16]; at 100.0 µM -7%
